Assay results published in PubChem BioAssay (NCATS).
Values joined by “and” are separate entries in the source; they are usually repeats but may differ in a detail not shown here. Identical values can stand only once. Results filed as inconclusive are left out. Active and inactive are the calls of the source. Calls follow the shape of the dose curve; as a rule, active = well fitted cell-killing curve with a large enough effect; inconclusive = small, poorly fitted or top-dose-only effect, or effect the other way; inactive = flat fitted curve, though single readings scatter.

Assays:
Assay in all cases: Primary qHTS to identify gynecologic anti-cancer compounds using libraries of approved drugs and bioactive compounds (AID 1345084); also: nearly all actives have a fitted effect of over 55% in size
CASKI = settings: Gynecologic cancer cell panel viability, ATPlite luminescence, 48 h; series mostly up to 57.5 µM
How it was run: (§1)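 Five-concentration response, 48 h; readout is ATP-driven luciferase luminescence.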

Es-2 = settings: Gynecologic cancer cell panel viability, ATPlite luminescence, 48 h; series mostly up to 57.5 µM
How it was run: as §1

HeLa = settings: Gynecologic cancer cell panel viability, ATPlite luminescence, 48 h; series mostly up to 57.5 µM
How it was run: as §1

Hek293T = settings: Gynecologic cancer cell panel viability, ATPlite luminescence, 48 h, control line for the selectivity index; series mostly up to 57.5 µM
How it was run: as §1

JEG-3 = settings: Gynecologic cancer cell panel viability, ATPlite luminescence, 48 h; series mostly up to 57.5 µM
How it was run: as §1

OV90 = settings: Gynecologic cancer cell panel viability, ATPlite luminescence, 48 h; series mostly up to 57.5 µM
How it was run: as §1

PA-1 = settings: Gynecologic cancer cell panel viability, ATPlite luminescence, 48 h; series mostly up to 57.5 µM
How it was run: as §1

SKOV3 = settings: Gynecologic cancer cell panel viability, ATPlite luminescence, 48 h; series mostly up to 57.5 µM
How it was run: as §1

Tov-21-G = settings: Gynecologic cancer cell panel viability, ATPlite luminescence, 48 h; series mostly up to 57.5 µM
How it was run: as §1

Tov112D = settings: Gynecologic cancer cell panel viability, ATPlite luminescence, 48 h; series mostly up to 57.5 µM
How it was run: as §1
% is scaled to controls: 0 for no effect and ±100 for the full control effect; potency is read from the fitted curve at half-maximal effect.

CC1Cc2ccccc2N1NC(=O)c1ccc(Cl)c(S(N)(=O)=O)c1 (stereo not given)
inactive: Potency (CASKI) | Potency (Es-2) | Potency (HeLa) | Potency (Hek293T) | Potency (JEG-3) | Potency (OV90) | Potency (PA-1) | Potency (SKOV3) | Potency (Tov-21-G) | Potency (Tov112D)

O=C(O)c1cccc(-c2noc(-c3ccccc3F)n2)c1
active: Potency (CASKI) 11.2 µM and 14.1 µM | Potency (Es-2) 3.16 µM and 6.31 µM | Potency (HeLa) 7.08 µM and 10 µM | Potency (Hek293T) 4.47 µM and 7.08 µM | Potency (JEG-3) 7.94 µM and 11.2 µM | Potency (OV90) 12.6 µM | Potency (PA-1) 3.55 µM and 7.94 µM | Potency (SKOV3) 10 µM and 12.6 µM | Potency (Tov-21-G) 5.01 µM and 8.91 µM | Potency (Tov112D) 7.94 µM and 10 µM

COc1ccc2cc([C@H](C)C(=O)O)ccc2c1
inactive: Potency (CASKI) | Potency (Es-2) | Potency (HeLa) | Potency (Hek293T) | Potency (JEG-3) | Potency (OV90) | Potency (PA-1) | Potency (SKOV3) | Potency (Tov-21-G) | Potency (Tov112D)

NS(=O)(=O)c1cc(C(=O)O)c(NCc2ccco2)cc1Cl
inactive: Potency (CASKI) | Potency (Es-2) | Potency (HeLa) | Potency (Hek293T) | Potency (JEG-3) | Potency (OV90) | Potency (PA-1) | Potency (SKOV3) | Potency (Tov-21-G) | Potency (Tov112D)

CN(c1nccc(=O)[nH]1)C1CCN(c2nc3ccccc3n2Cc2ccc(F)cc2)CC1
inactive: Potency (CASKI) | Potency (Es-2) | Potency (HeLa) | Potency (Hek293T) | Potency (JEG-3) | Potency (OV90) | Potency (PA-1) | Potency (SKOV3) | Potency (Tov-21-G) | Potency (Tov112D)

COc1ccc(C2(C#N)CCC(C(=O)O)CC2)cc1OC1CCCC1 (stereo not given)
inactive: Potency (CASKI) | Potency (Es-2) | Potency (HeLa) | Potency (Hek293T) | Potency (JEG-3) | Potency (OV90) | Potency (PA-1) | Potency (SKOV3) | Potency (Tov-21-G) | Potency (Tov112D)

CCN(CCO)CCCC(C)Nc1ccnc2cc(Cl)ccc12 (stereo not given)
inactive: activity change, negative = cytotoxicity (CASKI) 22.4% [at 6.55 µM] and 10.4% [at 6.55 µM] | activity change, negative = cytotoxicity (Es-2) -1.37% [at 6.55 µM] and -0.815% [at 6.55 µM] | activity change, negative = cytotoxicity (HeLa) 2.67% [at 6.55 µM] and -11.2% [at 6.55 µM] | activity change, negative = cytotoxicity (Hek293T) 9.38% [at 6.55 µM] and 2.44% [at 6.55 µM] | activity change, negative = cytotoxicity (JEG-3) -0.0768% [at 6.55 µM] and 4.75% [at 6.55 µM] | activity change, negative = cytotoxicity (OV90) -3.69% [at 6.55 µM] | activity change, negative = cytotoxicity (PA-1) 16.5% [at 6.55 µM] and 2.35% [at 6.55 µM] | activity change, negative = cytotoxicity (SKOV3) -2.72% [at 6.55 µM] and 0.445% [at 6.55 µM] | activity change, negative = cytotoxicity (Tov-21-G) 2.96% [at 6.55 µM] and -2.5% [at 6.55 µM] | activity change, negative = cytotoxicity (Tov112D) 10.4% [at 6.55 µM] and 2.64% [at 6.55 µM]

Cc1ccc(C)c(OCCCC(C)(C)C(=O)O)c1
inactive: Potency (CASKI) | Potency (Es-2) | Potency (HeLa) | Potency (Hek293T) | Potency (JEG-3) | Potency (OV90) | Potency (PA-1) | Potency (SKOV3) | Potency (Tov-21-G) | Potency (Tov112D)

CCCCC(CC)COC(=O)C(C#N)=C(c1ccccc1)c1ccccc1 (stereo not given)
inactive: Potency (CASKI) | Potency (Es-2) | Potency (HeLa) | Potency (Hek293T) | Potency (JEG-3) | Potency (OV90) | Potency (PA-1) | Potency (SKOV3) | Potency (Tov-21-G) | Potency (Tov112D)

COc1c(O)cc2c(c1O)[C@@H]1O[C@H](CO)[C@@H](O)[C@H](O)[C@H]1OC2=O
inactive: Potency (CASKI) | Potency (Es-2) | Potency (HeLa) | Potency (Hek293T) | Potency (JEG-3) | Potency (OV90) | Potency (PA-1) | Potency (SKOV3) | Potency (Tov-21-G) | Potency (Tov112D)

N[C@@H](Cc1cc(I)c(Oc2cc(I)c(O)c(I)c2)c(I)c1)C(=O)O
inactive: Potency (CASKI) | Potency (Es-2) | Potency (HeLa) | Potency (Hek293T) | Potency (JEG-3) | Potency (OV90) | Potency (PA-1) | Potency (SKOV3) | Potency (Tov-21-G) | Potency (Tov112D)

Cc1nccn1CC1CCc2c(c3ccccc3n2C)C1=O (stereo not given)
inactive: Potency (CASKI) | Potency (Es-2) | Potency (HeLa) | Potency (Hek293T) | Potency (JEG-3) | Potency (OV90) | Potency (PA-1) | Potency (SKOV3) | Potency (Tov-21-G) | Potency (Tov112D)

Cc1cc2cc3c(C)cc(=O)oc3c(C)c2o1
inactive: Potency (CASKI) | Potency (Es-2) | Potency (HeLa) | Potency (Hek293T) | Potency (JEG-3) | Potency (OV90) | Potency (PA-1) | Potency (SKOV3) | Potency (Tov-21-G) | Potency (Tov112D)

Cc1cc2c(s1)Nc1ccccc1N=C2N1CCN(C)CC1
inactive: Potency (CASKI) | Potency (Es-2) | Potency (HeLa) | Potency (Hek293T) | Potency (JEG-3) | Potency (OV90) | Potency (PA-1) | Potency (SKOV3) | Potency (Tov-21-G) | Potency (Tov112D)

NC(=O)Cc1cccc(C(=O)c2ccccc2)c1N
inactive: Potency (CASKI) | Potency (Es-2) | Potency (HeLa) | Potency (Hek293T) | Potency (JEG-3) | Potency (OV90) | Potency (PA-1) | Potency (SKOV3) | Potency (Tov-21-G) | Potency (Tov112D)

Cc1nc2n(c(=O)c1CCN1CCC(c3noc4cc(F)ccc34)CC1)CCCC2
inactive: Potency (CASKI) | Potency (Es-2) | Potency (HeLa) | Potency (Hek293T) | Potency (JEG-3) | Potency (OV90) | Potency (PA-1) | Potency (SKOV3) | Potency (Tov-21-G) | Potency (Tov112D)

Cc1cccc(C)c1OCC(=O)N[C@@H](Cc1ccccc1)[C@@H](O)C[C@H](Cc1ccccc1)NC(=O)[C@H](C(C)C)N1CCCNC1=O
inactive: Potency (CASKI) | Potency (Es-2) | Potency (HeLa) | Potency (Hek293T) | Potency (JEG-3) | Potency (OV90) | Potency (PA-1) | Potency (SKOV3) | Potency (Tov-21-G) | Potency (Tov112D)

Cc1c(OCC(F)(F)F)ccnc1CS(=O)c1nc2ccccc2[nH]1 (stereo not given)
inactive: Potency (CASKI) | Potency (Es-2) | Potency (HeLa) | Potency (Hek293T) | Potency (JEG-3) | Potency (OV90) | Potency (PA-1) | Potency (SKOV3) | Potency (Tov-21-G) | Potency (Tov112D)
